From the supplement of paper PMC10498489
The campaign covered roughly 2,300 compounds. About 330 (14%) showed activity. Only a sample is shown. Unmarked numbers belong to inactive results.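 How the source made its calls: active = median modified Z-score above 1.96; inactive = 1.96 or below.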

Tested on: HepG2 Srxn1-GFP reporter cells (+30 nM CDDO-Me)
Experiment: Srxn1-GFP intensity median modified Z-score relative to plate median; higher = stronger NRF2 / oxidative stress reporter activation, active = hit call of the paper
Conditions: 10 µM; exposure time: 24h
Summary of the method: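 In 96-well plates holding 20,000 HepG2 Srxn1-GFP BAC reporter cells per well, compound at 10 μM and an NRF2 activator at 30 nM were added together for 24 h, with DMSO at ≤0.1%, across three replicate plates. After fixation in formaldehyde and Hoechst staining, confocal images were analysed cell by cell for cytoplasmic GFP, and images containing under 100 cells were excluded. Values are replicate medians of the per-plate modified Z-score of GFP intensity, scaled by 1.4826 × median absolute deviation.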

| Structure (SMILES) | Srxn1-GFP intensity median modified Z-score |
| --- | --- |
| CCC(C)(C)O [euspeclibcmpd964] | -0.585 |
| C#CC(C)(O)CC (stereo unspecified) [euspeclibcmpd1276] | 1.99 (active) |
| CC1C(=O)O[C@@H]2CCN3CC=C(COC(=O)[C@](C)(O)[C@]1(C)O)[C@H]23 (stereo partly specified) [euspeclibcmpd1632] | -0.339 |
| N=c1[nH]c(=N)[nH]c(=NC2CC2)[nH]1 [euspeclibcmpd1229] | -0.282 |
| CNC(=O)Oc1ccccc1OC(C)C [euspeclibcmpd1026] | -0.0719 |
| c1ccc2c(c1)oc1ccccc12 | 0.352 |
| c1ccc2c(c1)sc1ccccc12 [euspeclibcmpd88] | 3.54 (active) |
| C#CC1(O)CCC2C3CC=C4CC(=O)CCC4(C)C3CCC21C (stereo unspecified) [euspeclibcmpd545] | -0.576 |
| CN1C2C[C@H](OC(=O)C(CO)c3ccccc3)C[C@@H]1[C@@H](O)C2 (stereo partly specified) [euspeclibcmpd1244] | -0.443 |
| CC(C)CC(N(C)C)C1(c2ccc(Cl)cc2)CCC1 (stereo unspecified) [euspeclibcmpd2026] | -0.299 |
| O=c1cccc2n1C[C@H]1CNCC2C1 [euspeclibcmpd1159] | 0.6 |
| C[N+]1(C)C2CC(OC(=O)C(CO)c3ccccc3)CC1C1OC12 (stereo unspecified) [euspeclibcmpd193] | -0.176 |
| O=C(O)C1CCN1 (stereo unspecified) | 1.24 |
| C[N+](C)(C)CCCCCCCCCC[N+](C)(C)C [euspeclibcmpd902] | 4.92 (active) |
| NCC1(CC(=O)O)CCCCC1 [euspeclibcmpd872] | -0.0794 |
| CN(C(=O)Oc1cccc2cccnc12)c1ccccc1 | 5.69 (active) |
| COc1cc(OC)c2c(c1)O[C@H](c1ccc(OC)c(OC)c1)[C@@H](O)C2 [euspeclibcmpd1381] | -0.52 |
| COc1cc2c(cc1-c1cc3cc4ccoc4cc3oc1=O)OCO2 [euspeclibcmpd1721] | 0.147 |
| C[C@]12CCC3C(CC[C@H]4CC(=O)CC[C@]34C)C1CCC2=O (stereo partly specified) [euspeclibcmpd1450] | -0.253 |
| N#CC(O[C@@H]1O[C@H](CO[C@@H]2O[C@H](CO)[C@@H](O)[C@H](O)[C@H]2O)[C@@H](O)[C@H](O)[C@H]1O)c1ccccc1 (stereo partly specified) [euspeclibcmpd1342] | -0.305 |
| O=C(N/N=C/c1ccc([N+](=O)[O-])o1)c1cc([N+](=O)[O-])cc([N+](=O)[O-])c1O [euspeclibcmpd462] | 3.58 (active) |
| COc1ccc2c(c1)[nH]c1c(C)nccc12 [euspeclibcmpd1501] | 1.98 (active) |
| Cc1nccc2c1[nH]c1ccccc12 [euspeclibcmpd1462] | -0.275 |
| CNc1ccc(C(=O)CC(O)CCC(C)C2OC(=O)CC(O)CC(=O)CC(O)CC(O)CC(O)CC(O)CC3(O)CC(O)C(C(=O)OC)C(CC(OC4OC(C)C(O)C(N)C4O)C=CC=CC=CC=CC=CC=CC=CC2C)O3)cc1 (stereo unspecified) [euspeclibcmpd1836] | 0.559 |
| NC1C[C@H]1c1ccccc1 (stereo partly specified) [euspeclibcmpd300] | 1.01 |
| CCOC(=O)CC(SP(=S)(OC)OC)C(=O)OCC (stereo unspecified) [euspeclibcmpd992] | 0.167 |

| Structure (SMILES) | Srxn1-GFP intensity median modified Z-score |
| --- | --- |
| OC[C@@H]1CCCN2CCCC[C@H]12 [euspeclibcmpd1729] | -0.476 |
| CCN1C[C@@]2(COC)C3[C@@H](OC)[C@H]4[C@@H]1[C@]3(C(OC)C[C@H]2O)C1C[C@@]2(O)[C@H](OC(=O)c3ccccc3)C1[C@]4(OC(C)=O)[C@@H](O)[C@@H]2OC (stereo partly specified) [euspeclibcmpd686] | 0.0544 |
| COP(=O)(OC)OC=C(Cl)Cl [euspeclibcmpd1300] | 1.08 |
| CN(C)C(=S)SSC(=S)N(C)C [euspeclibcmpd571] | 1.95 |
| N#CC(=Cc1cccc(O)c1)C(=O)O [euspeclibcmpd2014] | 0.195 |
| Oc1cc(Cl)ccc1Oc1ccc(Cl)cc1Cl [euspeclibcmpd800] | 3.85 (active) |
| CC(Oc1ccc(Cl)cc1Cl)C(=O)O (stereo unspecified) [euspeclibcmpd2066] | 0.00229 |
| Oc1ccc(Cl)cc1 [euspeclibcmpd227] | -0.0545 |
| CCOc1cc(C=O)ccc1O [euspeclibcmpd2137] | 0.0734 |
| CNc1ccccc1C(=O)O [euspeclibcmpd1568] | -0.451 |
| CCC(C)C(=O)O[C@@H]1C[C@@]2(C)[C@H](c3ccoc3)OC(=O)CC23OC2(C)O[C@]14[C@]1(C)[C@@H](CC(=O)OC)C5(C)CC1(O)[C@](O)(C5OC(=O)C1(C)OC1C)[C@@H](OC(C)=O)[C@]34O2 (stereo partly specified) [euspeclibcmpd1590] | 1.25 |
| N=C(N)NOCCC(N)C(=O)O (stereo unspecified) [euspeclibcmpd2161] | -0.447 |
| C#C[C@]1(O)CC[C@H]2[C@@H]3CC=C4CC(=O)CCC4C3CC[C@@]21CC (stereo partly specified) [euspeclibcmpd2176] | 0.145 |
| NCCCc1c[nH]c2ccccc12 | 1.08 |
| CC1=C2C3OC(=O)C(C)[C@@H]3CC[C@@]2(C)C=CC1=O (stereo partly specified) [euspeclibcmpd1347] | 0.307 |
| CC=C(C)C(=O)O[C@H]1C[C@@H](OC(C)=O)[C@@]2(C(=O)OC)CO[C@@H]3C2[C@]12CO[C@](O)(C(=O)OC)[C@H]2[C@](C)([C@]12O[C@@]1(C)[C@H]1C[C@@H]2OC2OC=C[C@@]21O)[C@@H]3O (stereo partly specified) [euspeclibcmpd1486] | 2.24 (active) |
| C#C[C@]1(O)CCC2C3CC=C4CC(=O)CCC4C3CC[C@@]21CC (stereo partly specified) [euspeclibcmpd2251] | -0.375 |
| O=c1n(Cl)c(=O)n(Cl)c(=O)n1Cl [euspeclibcmpd935] | -0.815 |
| c1ccc(/N=N\c2ccccc2)cc1 [euspeclibcmpd1762] | 0.733 |
| C[C@]12CCC3c4ccc(OC(=O)N(CCCl)CCCl)cc4CCC3C1CC[C@@H]2O (stereo partly specified) [euspeclibcmpd984] | 2.13 (active) |
| C[C@]12CCC(=O)CC1=CCC1C2CC[C@@]2(C)C1CC[C@@H]2O (stereo partly specified) [euspeclibcmpd2134] | -0.455 |
| CCN(C)C(=O)Oc1cccc([C@H](C)N(C)C)c1 [euspeclibcmpd2067] | -0.306 |
| COC[C@]12CN(C=O)C3[C@@H]4[C@H](OC)C1[C@]3(C1CC3(O)C(OC)C(O)[C@]4(OC(C)=O)C1C3OC(=O)c1ccccc1)[C@@H](OC)C[C@H]2O (stereo partly specified) [euspeclibcmpd1413] | -0.00565 |
| COc1cc2c3cc1Oc1c(OC)c(OC)cc4c1[C@@H](Cc1cccc(c1)Oc1ccc(c(O)c1)C[C@@H]3N(C)CC2)N(C)CC4 [euspeclibcmpd1812] | 2.31 (active) |
| COc1ccc2c(c1O)-c1c(OC)c(OC)cc3c1[C@H](C2)N(C)CC3 [euspeclibcmpd1537] | -0.343 |
| COc1cc2c(cc1O)CC1c3c(cc(O)c(OC)c3-2)CCN1C (stereo unspecified) [euspeclibcmpd1326] | -0.347 |

| Structure (SMILES) | Srxn1-GFP intensity median modified Z-score |
| --- | --- |
| O=C(NC(O)C(Cl)(Cl)Cl)NC(O)C(Cl)(Cl)Cl (stereo unspecified) [euspeclibcmpd2304] | 0.189 |
| c1ccc2nc(N3CCNCC3)ccc2c1 [euspeclibcmpd578] | -0.285 |
| C[C@@H]1CC(Cl)CCC1C(=O)OC(C)(C)C (stereo partly specified) [euspeclibcmpd1756] | -0.159 |
| CNC(C)(C)Cc1ccccc1 [euspeclibcmpd691] | 0.194 |
| C[N+]1(C)CCc2cc3c(cc2[C@H]1C1OC(=O)c2c1ccc1c2OCO1)OCO3 (stereo partly specified) [euspeclibcmpd1466] | 2.41 (active) |
| CN1CCc2cc3c(cc2[C@H]1C1OC(=O)c2c1ccc1c2OCO1)OCO3 (stereo partly specified) [euspeclibcmpd1552] | -0.0938 |
| C#CCN(C)C(C)Cc1ccccc1 (stereo unspecified) [euspeclibcmpd993] | -0.386 |
| CCC1(CO)C(=O)NC(=O)NC1=O | 1.07 |
| COc1cc2occc2c2oc(=O)ccc12 [euspeclibcmpd1717] | -0.121 |
| O=C(O)Cc1ccccc1 [euspeclibcmpd2440] | -0.295 |
| NCC(=O)c1ccccc1 [euspeclibcmpd1673] | 3.04 (active) |
| NCCc1ccccc1 [euspeclibcmpd2078] | 0.0184 |
| C[N+]1([O-])C2CCC1CC(OC(=O)C(CO)c1ccccc1)C2 (stereo unspecified) [euspeclibcmpd2322] | -0.247 |
| C=CCC1(C(C)CCC)C(=O)NC(=S)NC1=O (stereo unspecified) [euspeclibcmpd2148] | -0.0652 |
| O=P1(NCCBr)OCCCN1CCCl (stereo unspecified) | 0.805 |
| CNCC(O)c1ccc(O)cc1 (stereo unspecified) [euspeclibcmpd1199] | 0.983 |
| COC(=O)C1=CO[C@@H](C)C2CN3CC[C@]4(C(=O)Nc5ccccc54)C3C[C@H]12 (stereo partly specified) [euspeclibcmpd2321] | -0.26 |
| CCCN(CCC)CCc1cccc2[nH]c(O)cc12 [euspeclibcmpd2384] | -0.25 |
| CCN(C(C)=O)c1cccc(-c2ccnc3c(C#N)cnn23)c1 [euspeclibcmpd886] | -0.312 |
| CC1(C)C(C=C(Cl)Cl)C1C(=O)OCc1cccc(Oc2ccccc2)c1 (stereo unspecified) [euspeclibcmpd989] | -0.481 |
| CC(N)Cc1ccc(O)cc1 (stereo unspecified) [euspeclibcmpd2033] | -0.0916 |
| O=C1C=CC(=O)c2ccccc21 [euspeclibcmpd1754] | 32.6 (active) |
| O=C1C(=O)c2ccccc2-c2ccccc21 | 0.845 |
| O=C1c2ccccc2C(=O)c2ccccc21 [euspeclibcmpd2403] | -0.277 |
